PubChem BioAssay AID489008 (National Center for Advancing Translational Sciences (NCATS), 2010)
Inconclusive results are not listed. Calls of active or inactive are those of the source. The call rests on the fitted dose curve; in most records, active means well fitted inhibition curve with a large enough effect; inconclusive means small, poorly fitted or top-dose-only effect; inactive means flat fitted curve, though single readings scatter.

molecular target: Ferritin light chain (Equus caballus) (UniProt P02791); experiment: Confirmation Assay for Identification of Novel General Anesthetics; conditions: apoferritin 1-aminoanthracene fluorescence displacement; further: nearly all actives have a fitted effect of over 40% in size
Sequence (P02791 2-175 limits assumed): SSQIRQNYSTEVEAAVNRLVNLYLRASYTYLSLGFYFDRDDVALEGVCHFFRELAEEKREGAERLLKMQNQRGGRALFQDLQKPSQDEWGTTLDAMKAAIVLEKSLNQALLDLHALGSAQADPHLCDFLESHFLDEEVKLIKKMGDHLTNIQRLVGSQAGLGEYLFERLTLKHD
Outline: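 Horse apoferritin (10 uM) pre-loaded with 1-AMA (50% saturated, PBS) exposed to compounds 10 min at room temperature; loss of 1-AMA fluorescence (380/535 nm) scaled between free and bound ligand, curves fitted with Hill equation.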
Potency means the concentration at half of the fitted maximal effect.

Potency, active:
Cc1ccc(Cn2cccc(NC(=O)NC3CCCCC3)c2=O)cc1 15.8 µM
Cc1ccc(OCc2cc(C(=O)N3CCCCCCC3)no2)cc1C 22.4 µM
O=C(Nc1cccc(Cl)c1)C1COc2ccccc2O1 (centres undefined) 14.1 µM
Cc1ccc(C(=O)COC(=O)c2ccc(Br)o2)cc1C 15.8 µM
COc1cccc(NS(=O)(=O)c2ccc(Br)s2)c1 15.8 µM
Cc1ccc(NCc2ccccc2O)cc1 14.1 µM
O=C(CO/N=C/c1ccc(OC(F)F)cc1)NC1CCCCCC1 11.2 µM
Cn1cc(Br)c(C(=O)NC2C3CC4CC(C3)CC2C4)n1 (centres undefined) 10 µM
O=C(CCC1CCCCC1)Nc1nncs1 15.8 µM
Cc1cccc(S(=O)(=O)NCCc2ccccc2)c1 14.1 µM
O=c1[nH]c(SCC2CCCCO2)nc2ccccc12 (centres undefined) 14.1 µM
C/C(=N\O)C(C)(C)Nc1ccc(Br)cc1 8.91 µM
O=C(CCN1CCN(CCO)CC1)Nc1ccc(C2CCCC2)cc1 31.6 µM
CC1CCCCC1NC(=O)Cn1nc(-c2ccccc2)ccc1=O (centres undefined) 7.08 µM
c1cnc(NC2C3CC4CC(C3)CC2C4)nc1 (centres undefined) 6.31 µM
COc1ccc(CNC(=O)COC(=O)CCC2CCCCC2)cc1 15.8 µM
NC(=O)COC(=O)CC12CC3CC(CC(C3)C1)C2 15.8 µM
Nc1nnc(SCC(=O)NC23CC4CC(CC(C4)C2)C3)s1 7.94 µM
CCC1CCCCN1S(=O)(=O)Cc1ccccc1Cl (centres undefined) 15.8 µM
COc1ccccc1CC(=O)NC12CC3CC(CC(C3)C1)C2 12.6 µM
Nc1ccccc1Oc1ccc2ccccc2c1 11.2 µM
Nc1nnc(SCc2ccccc2Cl)s1 14.1 µM
ON1C(c2ccc(Cl)cc2Cl)N(O)[C@H]2CCCC[C@H]21 (some centres undefined) 7.94 µM
Cc1ccc(CN=C2Nc3ccccc3CS2)cc1 14.1 µM
CCC(CC)C(=O)OCC(=O)NC12CC3CC(CC(C3)C1)C2 10 µM
O=C(NC1CCCCC1)C(=S)NCc1ccccc1 15.8 µM
Cc1ccc(SCC(=O)N2N=CCC2c2ccccc2)cc1 (centres undefined) 15.8 µM
Cc1cnc(C(=O)OCC(=O)NC23CC4CC(CC(C4)C2)C3)cn1 14.1 µM
COc1cccc(NC(=O)N2CCCCCC2)c1 14.1 µM
Fc1ccccc1CSc1nc2ccccc2[nH]1 15.8 µM
Cc1ccc(NCc2ccccc2)cc1 10 µM
CC1(COc2ccc(CC3SC(=O)NC3=O)cc2)CCCCC1 (centres undefined) 14.1 µM
COc1cc(CNCCO)ccc1OCCc1ccccc1 15.8 µM
COc1ccccc1CC(=O)Nc1cc(Cl)ccc1O 17.8 µM
CCc1ccc(CNC(=O)Cn2nc(-c3ccccc3)ccc2=O)cc1 10 µM
Cc1ccc(-c2ccc(=O)n(CC(=O)NC(C)c3ccccc3)n2)cc1 (centres undefined) 20 µM
Cc1ncsc1CCOC(=O)C12CC3CC(CC(C3)C1)C2 15.8 µM
Oc1cccc(Oc2ncc(C(F)(F)F)cc2Cl)c1 7.94 µM
CCN(CC)CC(=O)Nc1c(C)cc(C(C)(C)C)cc1C 12.6 µM
